Data taken from the supplement of paper PMC6555819.

These sequences were tested on VDR:RXRa (NR concentration 270 nM, RXRa partner concentration 90 nM) (assay: PBM binding z-score (relative to random genomic background probes); higher = stronger binding; sequences stand for … in GC…GCGATTGACAGCGTAGAATGAAGG).
Method: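 Protein-binding microarray (Agilent 4x180K custom design, double-stranded 60-nt probes: 5' GC cap, 34-nt variable region, 24-nt constant primer region; full probe sequence given). Purified or IVT nuclear receptor:RXRα heterodimers (3:1 NR:RXRα, mostly 270:90 nM) or homodimers were incubated for 1 h in PBS with 2% milk and no ligand, then detected with Alexa488 antibodies. Fluorescence from o1-orientation probes (~5 replicates averaged) was converted to z-scores against 500 random hg19 background probes. Variable regions are seed direct-repeat (DR0–DR5) sites, all their single-nucleotide variants and half-site ablations.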
Sequence TCATATAGGTAAAAGGTGAAAGTTGGTGTGGTAA has a PBM binding z-score of 1.88. Work on ATCTCTAGGTAAAGATAGTTCATTGAATGCAAAT yielded a PBM binding z-score of 2.07. For CGTCAAAATTCAAGGTAACGTAACAGAAAGCAGC, the PBM binding z-score was 0.111. Sequence CAAACTAGGTCACCGGAAGATCAAAGTCCGCATG has a PBM binding z-score of 2.62. For AGTCAAATTTCAGGACGAGGTAACGTAAAGCACG, the PBM binding z-score was -0.0744. GCGACTGGGGCATCAGCTGGTTACCATAACTTAA showed a PBM binding z-score of -0.49. Work on CGAACTAGGGCAGAACAGGACAGTGAAGGATGAT yielded a PBM binding z-score of -0.31. Sequence CCTACTGGGCCACGAAAGATCATTGATTCAGTGA has a PBM binding z-score of -0.306. Sequence CCGACTGGGGCATAAGGTTACCATAAGCCAGCCC has a PBM binding z-score of -0.0909. For CCTACTGGGCCAGAGGTCATTGATTCCAATGCTC, the PBM binding z-score was 4.47. In the case of ATCTCTAGGTAACCAAGTTCTGTGAATGCCGAAC, the PBM binding z-score was 0.866. Sequence GATAGAGGGTCAAGGCCAGAGTACGCGTATTGAT has a PBM binding z-score of 3.37. For AGAATGAGGTTAAGATCAGAGAAACAGAATACAT, the PBM binding z-score was 1.11. In the case of CATACAAGGTCAGCTAGGCCAGAGTAGGGACGGC, the PBM binding z-score was 3.81. In the case of GCATATAGGTAATACATGGTGAAAGTCCGATTGT, the PBM binding z-score was -0.0137. Sequence TGGCAAAGTTCAAAGGTAACGTAAGTATCCACAC has a PBM binding z-score of 5.01. For CGAACTAGGTCACCGGAAGGTCAAAGTCCGCATG, the PBM binding z-score was 5.8. AATACAGGGTCACCGTAGGCCAGAGTACGCACAG gave a PBM binding z-score of 5.2. With GCAGACAGGTGAAACGCAGGTATCTCAGGGTGGC the PBM binding z-score was -0.475. Sequence TCTATTAGTTGATTCGGGCAACCGAAACAGCGGA has a PBM binding z-score of 0.506. In the case of CCTACTGGTCCATTCAGAGGTCATTGATCATATG, the PBM binding z-score was 4.24. With TGTCAAAGTTCAAAGGTAACCTAAGTATCCACAC the PBM binding z-score was 5.12. Sequence CCTTACGGGTCACTGACAGGTTCTAGCATTTGGA has a PBM binding z-score of 3.36. For ATATGTAGGTTAAGAGTCATTCAGGTTGGTTCGC, the PBM binding z-score was 1.6. ATCTCTAGGTAAAGTTCAGTAAAAGATCGATAGA was tested, and the PBM binding z-score was 1.65. For TCTGCTAGTTCAACGATGGTCAGCTAATCTGCTA, the PBM binding z-score was 0.196. In the case of TATACAGGGGCAAAGGCCAGAGTACGAATGTCGA, the PBM binding z-score was 1.03. AGAACGAGGGCAATGAGTTGGTAGCACGGGTGGC showed a PBM binding z-score of 4.09. CCTGCTAGGTCAATGGTCCGCTAAAGCAGCTCGC showed a PBM binding z-score of 0.759. CGAACGAGGGCATGAGTTTATAGCAAATGCCGAT gave a PBM binding z-score of 3.02. GGAACGAGGACAAAGTTGATAGCATCTGTCGACG was tested, and the PBM binding z-score was -0.104. For ATCACTAGGTAAAGATAGTTCAGTGAATGCAAAT, the PBM binding z-score was 0.888. For GCTGCTAGGTCATCTGATGGTCAGCTAAAGCTCG, the PBM binding z-score was 1.98. With TGAATGAGGTTATAAGGTCAGGGAACGTTGCAAA the PBM binding z-score was 4.04. Sequence TCATATGGGTAAACAGGTGAAAGTCCGTAAGTTA has a PBM binding z-score of 0.583. TAGCCGAGGTCATTGGGCCAGTATAGTACGCATC gave a PBM binding z-score of 5.59. TTACCAAGGTGAAGGTCGTCGATCCCTCTGTAGA was tested, and the PBM binding z-score was 1.09. ACAGACAGGTGACTGAAGGTAACTCAGCTGGACG gave a PBM binding z-score of -0.404. Sequence CCTACTGGGCCAAAAAGGTCATAGATGCCGATAA has a PBM binding z-score of 4.4. Work on ACTCGGAGGACGAAGGTCAGAGCTACGCCAGTGA yielded a PBM binding z-score of 1.15.
